Bioassay records deposited in PubChem BioAssay by National Center for Advancing Translational Sciences (NCATS).
In the library only some 3.6% were active in any assay of this set; here they are far more common.
TGFb inhibitor – qHTS for Inhibitors of TGF-b; HepG2 CAGA-GFP TGF-b/SMAD3 reporter, GFP fluorescence, 18 h; TGF-beta stimulated, 500 pg/mL final; actives 1.2% (n = 410,000); Potency, µM (series often up to 46.1 µM), most hits filed as inhibitors; AID 588855, 2011; further: nearly all actives have a fitted effect of over 65% in size
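Smad-responsive CAGA-GFP expression was quantified in HEPG2 cells exposed to compounds and 500 pg/mL final TGF-beta for 18 h at 37 degrees C; unstimulated wells defined full inhibition.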
Nrf2 activator – qHTS of Nrf2 Activators. actives 0.31% (n = 410,000). AREc32 ARE-luciferase reporter (MCF7-derived line), luminescence, 24 h. Potency, µM (series often up to 46.1 µM), actives largely listed as activators; further: nearly all actives have a fitted effect of over 65% in size
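AREc32 cells carrying an ARE-driven firefly luciferase reporter were seeded at 1000 cells/well in OPTI-MEM with 5% FBS, then exposed to compound for 24 hr at 37 deg C. Luminescence was read with Steady-Glo after 30 min at RT.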
A549 tox-1 – Nrf2 qHTS screen for inhibitors: counterscreen for cytotoxicity; Potency, µM (series often up to 46 µM), hits mostly inhibitors; actives 0.16% (n = 390,000); A549 ARE-Fluc cells, CellTiter-Fluor viability, 18-24 h; AID 504648, 2011
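Cytotoxicity counterscreen: CellTiter-Fluor fluorescence was measured in A549 ARE_Fluc cells after 18-24 h of compound exposure in a concentration series. The subsequent BugLite luminescent read reports ARE-luciferase activity.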
HepG2 tox – qHTS for Inhibitors of TGF-b: Cytotox Counterscreen | HepG2 CAGA-GFP viability, ATP luminescence, 18 h | Potency, µM (titrated, usually from 46.1 µM), usual class: cytotoxic | actives 0.76% (n = 410,000)
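HepG2 CAGA-GFP cells (1000/well, DMEM with 1% FBS) received compound, then TGF-beta at 500 pg/mL final, and were incubated 18 hours at 37 degrees C. Viability was read by CellTiter-Glo luminescence. Media-only wells were set as complete cell-killing and DMSO as no toxicity.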
Nrf2 inh – Nrf2 qHTS screen for inhibitors | A549 ARE-Fluc reporter, luciferase luminescence, 18-24 h | Potency, µM (doses to about 46 µM), hits mostly inhibitors | actives 2.1% (n = 360,000); further: nearly all actives have a fitted effect of over 60% in size
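Nrf2 activity is the BugLite luminescence, read 15 min after reagent at room temperature, following CellTiter-Fluor cytotoxicity readout (30 min, 37C). Compound titrations were applied for 18-24 h to 5000 A549 ARE_Fluc cells/well in 5% FBS OPTI-MEM.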
FLuc enzyme inh – Nrf2 qHTS screen for inhibitors: Purified Fluc Biochemical Counterscreen for Hit Validation. purified firefly luciferase, luminescence inhibition. shares compounds with Nrf2 inh. actives 4% (n = 1,400). Potency, µM (top dose mostly 57.5 µM), actives largely listed as inhibitors; further: nearly all actives have a fitted effect of over 65% in size
Target sequence (P08659 whole entry, looked up): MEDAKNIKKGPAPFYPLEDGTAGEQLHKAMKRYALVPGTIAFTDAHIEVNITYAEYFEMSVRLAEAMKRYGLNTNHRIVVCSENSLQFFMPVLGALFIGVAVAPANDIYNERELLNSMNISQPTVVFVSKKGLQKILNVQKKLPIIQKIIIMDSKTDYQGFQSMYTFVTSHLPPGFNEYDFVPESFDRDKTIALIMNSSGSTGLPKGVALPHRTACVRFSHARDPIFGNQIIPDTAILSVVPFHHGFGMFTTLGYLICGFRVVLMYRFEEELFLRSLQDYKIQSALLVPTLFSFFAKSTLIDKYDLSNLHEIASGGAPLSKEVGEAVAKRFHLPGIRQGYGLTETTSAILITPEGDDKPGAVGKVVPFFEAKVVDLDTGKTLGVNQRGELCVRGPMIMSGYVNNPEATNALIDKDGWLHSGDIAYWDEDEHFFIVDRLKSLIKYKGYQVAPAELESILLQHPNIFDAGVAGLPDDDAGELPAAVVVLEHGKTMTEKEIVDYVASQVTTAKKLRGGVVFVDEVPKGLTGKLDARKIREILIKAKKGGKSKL
A549 tox-2 – Nrf2 qHTS screen for inhibitors: A549 ARE-Fluc Cytotoxicity Counterscreen for Hit Validation | shares compounds with Nrf2 inh | A549 ARE-Fluc cells, cytotoxicity counterscreen | Potency, µM (top dose mostly 46.1 µM), most hits filed as inhibitors | actives 2% (n = 1,400) | AID 720523, 2013;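 further: cells exposed to compounds for 18 to 24 hours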
Nrf2 ARE inh – Nrf2 qHTS screen for inhibitors: Nrf2 A549 ARE-Fluc Confirmation Assay for Hit Validation | actives 74% (n = 1,400) | shares compounds with Nrf2 inh | A549 ARE-firefly luciferase reporter, luminescence | AID 720524, 2013 | Potency, µM (doses to about 46.1 µM), actives largely listed as inhibitors; further: nearly all actives have a fitted effect of over 65% in size
Large screens that a line does not name were inactive (follow-up assays come after a bar, where shown). The call rests on the fitted dose curve; in most records, active means well fitted curve in the direction sought with a large enough effect; inconclusive means small, poorly fitted or top-dose-only effect, or another doubt; inactive means no such curve, though single readings can be large; an effect the other way counts as inactive or inconclusive.

COc1cc2cc(C(=O)N/N=C/c3ccc(F)cc3)[nH]c2cc1OC	none
NS(=O)(=O)c1ccc(CCNC(=O)c2ccc(Cl)s2)cc1	none
O=C(NNC(=S)Nc1ccccc1Cl)C1CC1	none
CSc1ccc(C(=O)C2CCCN(C(=O)CCn3cncn3)C2)cc1 (centres undefined)	none
Cc1ccccc1OCCn1c(C)nc2ccccc21	Nrf2 inh 8.2µM | FLuc enzyme inh inactive | A549 tox-2 inactive | Nrf2 ARE inh inconclusive
COc1ccc(S(=O)(=O)NCc2cccnc2)cc1Br	HepG2 tox 7.1µM, Nrf2 inh 7.3µM | FLuc enzyme inh inactive | A549 tox-2 inactive | Nrf2 ARE inh inconclusive
CNc1c(Br)cc(C(O)C2=CCc3ccccc32)cc1Br (centres undefined)	none (no result: Nrf2 activator, A549 tox-1, Nrf2 inh) | FLuc enzyme inh inactive | A549 tox-2 inactive | Nrf2 ARE inh 4.6µM
O=C(NCCc1ccc(F)cc1)c1ccc(Cl)c(S(=O)(=O)N2CCOCC2)c1	Nrf2 inh 8.2µM | FLuc enzyme inh inactive | A549 tox-2 inactive | Nrf2 ARE inh inconclusive
Cc1c(C(=O)Nc2ccc3c(c2)OCCO3)sc2nc(-c3ccccc3)cn12	A549 tox-1 inconclusive, Nrf2 inh 6.5µM | FLuc enzyme inh inconclusive | A549 tox-2 inactive | Nrf2 ARE inh 21µM
CCCCc1ccc(N=N/C(C(=O)Nc2ccc(NC(C)=O)cc2OC)=C(/C)O)cc1	none
CCOc1ccccc1C(=O)NCC(=O)N1CCN(Cc2ccc3c(c2)OCO3)CC1	Nrf2 inh 4.6µM | FLuc enzyme inh inactive | A549 tox-2 inactive | Nrf2 ARE inh 5.2µM
CC(CCCC(C)(C)O)NC(=O)c1cc(COc2ccc3ncccc3c2)on1 (centres undefined)	A549 tox-1 inconclusive, Nrf2 inh 5.2µM | FLuc enzyme inh inactive | A549 tox-2 inactive | Nrf2 ARE inh 6.5µM
COc1ccccc1N1C(=O)C2CC(C)=C(C)CC2C1=O (centres undefined)	none
Cc1ccc(S(=O)(=O)N2CCC(c3nc4c(nnn4Cc4ccccc4)c(=O)[nH]3)CC2)cc1	none
Cc1cc(C)c(NC(=O)CSc2ncc3c(n2)-c2cc(Cl)ccc2N(C)S3(=O)=O)c(C)c1	TGFb inhibitor inconclusive, Nrf2 inh 4.6µM | FLuc enzyme inh inactive | A549 tox-2 inactive | Nrf2 ARE inh inactive
CC1=C(C(=O)NCc2ccc3c(c2)OCO3)C2(CCC(C)CC2)OC1=O (centres undefined)	none
O=C(CSc1nnc(Cn2nnc3ccccc32)o1)Nc1cccc(Cl)c1	none
O=S(=O)(c1ccccc1)N1CCC(O)(CSc2ccc(Cl)cc2)CC1	TGFb inhibitor inconclusive, Nrf2 inh 9.2µM | FLuc enzyme inh inactive | A549 tox-2 inactive
COc1ccccc1NS(=O)(=O)c1cc(NC(=O)c2cccs2)ccc1N1CCCC1	none
CCOC(=O)c1sc2ccccc2c1OC(=O)c1ccccc1OC	TGFb inhibitor inconclusive, Nrf2 inh 4.6µM | FLuc enzyme inh inactive | A549 tox-2 inactive | Nrf2 ARE inh inconclusive
Clc1cccc(Cl)c1C[n+]1cccc2ccccc21	Nrf2 inh 4.1µM | FLuc enzyme inh inactive | A549 tox-2 inactive | Nrf2 ARE inh inconclusive
COc1cc(S(=O)(=O)NCc2ccncc2)ccc1Br	Nrf2 inh 3.3µM | FLuc enzyme inh inactive | A549 tox-2 inactive | Nrf2 ARE inh 3.7µM
O=C(Nc1ccc2nc(SCCOc3ccccc3Cl)sc2c1)c1cccs1	Nrf2 inh 9.2µM | FLuc enzyme inh inactive | A549 tox-2 inactive | Nrf2 ARE inh 8.2µM
Cn1c(=O)c2c(nc(SCC(=O)Nc3ccc(OC(F)(F)F)cc3)n2Cc2cccc(C(F)(F)F)c2)n(C)c1=O	A549 tox-1 inconclusive, Nrf2 inh 7.3µM | FLuc enzyme inh inactive | A549 tox-2 inconclusive | Nrf2 ARE inh 15µM
Cc1cc(C(=O)O)ccc1-n1c(C)cc(/C=C(/C#N)C(=O)Nc2ccccc2)c1C	Nrf2 inh 5.8µM | FLuc enzyme inh inactive | A549 tox-2 inactive | Nrf2 ARE inh inconclusive
COC(=O)c1sc(S(=O)(=O)N2CCCCC2)c(C(=O)OC)c1C	none
CCN1CCN(Cc2ccc(NC(=O)c3cc(NC(=O)c4ccno4)cc(OC)c3)cc2C(F)(F)F)CC1	TGFb inhibitor inconclusive
CCOC(=O)C1CCCN(C(=S)NC2CCCCC2)C1 (centres undefined)	none
O=C(Nc1cccc(S(=O)(=O)Nc2ccc(Cl)cc2)c1)c1ccc(Cl)nc1	TGFb inhibitor 14µM, A549 tox-1 inconclusive, Nrf2 inh 3.3µM | FLuc enzyme inh inactive | A549 tox-2 inactive | Nrf2 ARE inh 4.1µM
O=S(=O)(NCc1ccncc1)c1ccc(Br)s1	TGFb inhibitor inconclusive, Nrf2 inh 1.5µM | FLuc enzyme inh inactive | A549 tox-2 inactive | Nrf2 ARE inh 1.5µM
Cc1sc(NC(=O)Cc2ccc3c(c2)OCO3)nc1-c1ccc2c(c1)CCN2C(=O)c1ccc(F)cc1	Nrf2 inh 5.2µM | FLuc enzyme inh inactive | A549 tox-2 inactive | Nrf2 ARE inh 2.6µM
COc1cccc(C2CC(=O)Nc3cc4c(cc32)OCO4)c1OC(C)C (centres undefined)	Nrf2 inh inconclusive
Cc1cc(-n2c(C)cc(C(=O)CSc3ncnc4ccccc34)c2C)no1	A549 tox-1 inconclusive, Nrf2 inh 4.6µM | FLuc enzyme inh inconclusive | A549 tox-2 inactive | Nrf2 ARE inh 16µM
COC1=C(Nc2ccccc2OC)C(=O)c2ccccc2C1=O	Nrf2 inh inconclusive
N=c1ccn(Cc2c(Cl)cccc2Cl)cc1	Nrf2 inh 5.2µM | FLuc enzyme inh inactive | A549 tox-2 inactive | Nrf2 ARE inh 4.1µM
Cc1cc(C(C)(C)C)cc(C)c1C[n+]1ccc2ccccc2c1	TGFb inhibitor inconclusive, Nrf2 inh 3.7µM | FLuc enzyme inh inactive | A549 tox-2 inactive | Nrf2 ARE inh 2.3µM
Cc1cc(C)cc(-n2ncc3c2CCCC3NC(=O)c2cc(C)n(C)n2)c1 (centres undefined)	TGFb inhibitor inconclusive
COC(=O)[C@]12CCCCC=C1N(Cc1ccco1)C(=O)[C@H](CC(=O)N1CCN(C(=O)C3CC3)CC1)C2	none (no result: TGFb inhibitor, A549 tox-1, HepG2 tox, Nrf2 inh)
CS(=O)(=O)c1ccc(Cl)c(NC(=O)COC(=O)c2c(Cl)cccc2Cl)c1	none
O=C(O)CCSc1nnc(-c2ccc(Cl)cc2Cl)o1	Nrf2 inh 0.058µM | FLuc enzyme inh 3µM | A549 tox-2 inactive | Nrf2 ARE inh 0.18µM
